High-throughput results deposited in PubChem by several laboratories.
PLC-gamma1 inh: blocks human PLC-gamma1 enzyme activity. purified PLC-gamma1, fluorogenic substrate, fluorescence. inhibition, % at 12.2 µM. 370,000 tested, 0.84% active. AID 720700
Cardio protect: protects H9c2 cardiomyocytes from peroxide injury; H2O2 injury protection, ATPLite, 2 h; 360,000 tested, 0.63% active; protection from H2O2 cell death, % at 20 µM; AID 588492;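 active means compounds giving at least 50% protection of heart cells from peroxide-induced death in the single-dose screen, raw or plate-pattern-corrected value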
PLCb3 inh: inhibitors of human phospholipase C beta3 | inhibition, % at 12.2 µM | AID 720704 | Q01970 | Purified PLC-beta3, fluorogenic substrate, fluorescence | 370,000 tested, 0.18% active; in the data active means inhibition above about 11%
FAS TE block: inhibitors of human fatty acid synthase thioesterase domain; P49327; recombinant FAS-TE, OMFH fluorogenic substrate, fluorescence endpoint; inhibition, % at 15 µM; 360,000 tested, 0.67% active; AID 602261;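 active means compounds whose normalised, plate-corrected inhibition of enzyme fluorescence in the single-dose primary screen is 50% or more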
Target sequence (P49327 whole entry, looked up, the tested form may be a part): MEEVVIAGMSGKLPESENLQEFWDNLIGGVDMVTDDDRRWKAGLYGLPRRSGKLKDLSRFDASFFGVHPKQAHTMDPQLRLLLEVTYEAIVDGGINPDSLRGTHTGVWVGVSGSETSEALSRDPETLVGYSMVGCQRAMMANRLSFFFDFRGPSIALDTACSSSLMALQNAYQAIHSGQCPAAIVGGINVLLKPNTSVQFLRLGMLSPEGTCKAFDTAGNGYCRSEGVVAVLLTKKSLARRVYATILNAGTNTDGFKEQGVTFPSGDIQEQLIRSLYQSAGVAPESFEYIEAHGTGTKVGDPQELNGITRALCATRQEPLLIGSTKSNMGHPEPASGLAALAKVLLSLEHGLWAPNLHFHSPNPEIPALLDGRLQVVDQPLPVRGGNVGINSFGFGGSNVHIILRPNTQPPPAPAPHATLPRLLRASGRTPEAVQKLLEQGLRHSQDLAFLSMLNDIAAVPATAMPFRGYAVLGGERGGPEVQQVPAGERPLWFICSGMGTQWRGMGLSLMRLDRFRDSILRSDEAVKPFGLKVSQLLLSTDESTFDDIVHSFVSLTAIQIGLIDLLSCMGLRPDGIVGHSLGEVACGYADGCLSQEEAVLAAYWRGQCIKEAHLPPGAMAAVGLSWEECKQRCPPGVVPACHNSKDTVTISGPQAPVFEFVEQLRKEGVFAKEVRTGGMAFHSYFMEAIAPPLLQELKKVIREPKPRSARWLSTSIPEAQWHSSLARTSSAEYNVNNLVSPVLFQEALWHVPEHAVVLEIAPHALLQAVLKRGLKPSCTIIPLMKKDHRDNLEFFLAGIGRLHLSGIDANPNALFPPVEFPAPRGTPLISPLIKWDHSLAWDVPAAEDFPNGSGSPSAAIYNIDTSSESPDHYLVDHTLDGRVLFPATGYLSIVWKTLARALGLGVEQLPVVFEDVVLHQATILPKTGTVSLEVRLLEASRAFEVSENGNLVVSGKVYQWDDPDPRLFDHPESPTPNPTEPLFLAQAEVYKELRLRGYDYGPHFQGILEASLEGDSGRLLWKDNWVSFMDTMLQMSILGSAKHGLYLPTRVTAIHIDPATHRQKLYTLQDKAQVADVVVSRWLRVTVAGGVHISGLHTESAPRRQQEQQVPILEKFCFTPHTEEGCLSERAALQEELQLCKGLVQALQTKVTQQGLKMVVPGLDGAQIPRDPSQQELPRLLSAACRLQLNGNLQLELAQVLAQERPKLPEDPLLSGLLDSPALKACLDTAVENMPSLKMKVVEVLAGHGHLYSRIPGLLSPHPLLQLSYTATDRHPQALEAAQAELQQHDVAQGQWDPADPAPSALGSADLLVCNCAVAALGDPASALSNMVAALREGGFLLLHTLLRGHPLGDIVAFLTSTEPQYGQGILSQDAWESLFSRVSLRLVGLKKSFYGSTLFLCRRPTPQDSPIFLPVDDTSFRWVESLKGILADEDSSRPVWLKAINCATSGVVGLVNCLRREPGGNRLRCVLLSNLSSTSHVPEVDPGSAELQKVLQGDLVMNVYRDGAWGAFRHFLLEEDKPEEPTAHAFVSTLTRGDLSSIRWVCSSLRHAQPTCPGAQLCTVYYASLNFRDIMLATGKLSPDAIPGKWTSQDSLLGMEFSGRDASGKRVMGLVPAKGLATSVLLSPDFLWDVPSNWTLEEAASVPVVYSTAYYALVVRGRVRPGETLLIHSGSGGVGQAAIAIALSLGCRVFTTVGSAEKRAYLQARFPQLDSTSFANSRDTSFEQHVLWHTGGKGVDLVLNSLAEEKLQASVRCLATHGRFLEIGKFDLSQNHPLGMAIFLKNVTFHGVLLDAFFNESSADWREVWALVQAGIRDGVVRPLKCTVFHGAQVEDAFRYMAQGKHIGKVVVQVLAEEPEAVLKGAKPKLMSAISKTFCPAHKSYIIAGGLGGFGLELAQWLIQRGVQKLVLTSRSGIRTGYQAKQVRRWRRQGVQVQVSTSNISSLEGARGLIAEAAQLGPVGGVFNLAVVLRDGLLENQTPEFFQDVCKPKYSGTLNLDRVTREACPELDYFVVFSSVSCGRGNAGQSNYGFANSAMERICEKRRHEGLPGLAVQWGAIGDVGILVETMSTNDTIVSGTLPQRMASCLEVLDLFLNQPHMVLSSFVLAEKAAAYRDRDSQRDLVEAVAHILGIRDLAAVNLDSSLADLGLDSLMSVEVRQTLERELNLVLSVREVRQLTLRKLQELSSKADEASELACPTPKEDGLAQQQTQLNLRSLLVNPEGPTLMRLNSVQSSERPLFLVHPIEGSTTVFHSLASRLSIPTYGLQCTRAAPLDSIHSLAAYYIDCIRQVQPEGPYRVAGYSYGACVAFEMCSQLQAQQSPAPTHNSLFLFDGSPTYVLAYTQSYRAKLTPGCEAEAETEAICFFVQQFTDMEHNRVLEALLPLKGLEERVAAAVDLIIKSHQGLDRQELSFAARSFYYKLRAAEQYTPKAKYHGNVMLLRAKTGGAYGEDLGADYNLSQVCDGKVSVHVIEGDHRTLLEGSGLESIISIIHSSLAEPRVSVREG
PLCgamma1 ctr: inhibits human PLC-gamma1 in PLC-beta3 counter-screen. AID 743258. shares compounds with PLC-gamma1 inh. purified PLC-gamma1, fluorogenic substrate, fluorescence. inhibition, % at 12.3 µM. 3,300 tested, 3.1% active
PLCbeta3 conf: confirmation of human PLC-beta3 inhibitors; shares compounds with PLC-gamma1 inh; purified PLC-beta3, fluorogenic substrate fluorescence; inhibition, % at 12.3 µM; 3,300 tested, 1% active; AID 743261; in the data active means inhibition above about 11%
Large screens that a line does not name were inactive (follow-up assays come after a bar, where shown). Only some compounds are listed: those with a hit (about 2.2% of all), similar ones and a draw of the others. Unless noted, no stated cut-off is given here; in the data, active means inhibition above about 9.5%; inactive means the rest.

COc1ccc(NC(=O)COc2cccc3c2CCN(Cc2cccnc2)C3=O)cc1	none
COc1cccc(Nc2nc(C(N)Cc3ccc(Cl)cc3)cs2)n1 (stereo unspecified)	PLC-gamma1 inh 9.5 | PLCgamma1 ctr inactive | PLCbeta3 conf inactive
CN(C)S(=O)(=O)c1ccc(N2CCCC2)c(C(=O)Nc2nc(-c3cc(F)ccc3F)cs2)c1	none
Cc1nnc(N/N=C/c2cccc(C(F)(F)F)c2)n1N	PLC-gamma1 inh 13.3 | PLCgamma1 ctr inactive | PLCbeta3 conf inactive
CC(=O)Nc1ccc(S(=O)(=O)N2c3ccc(F)cc3CCC2C)cc1 (stereo unspecified)	PLC-gamma1 inh 10.0 | PLCgamma1 ctr inactive | PLCbeta3 conf inactive
CC(C)(C)c1cc(-c2ccccc2)n[nH]1	PLC-gamma1 inh 11 | PLCgamma1 ctr inactive | PLCbeta3 conf inactive
CC(Sc1nnc(-c2ccco2)n1N)C(=O)NC1CCCCC1C (stereo unspecified)	none
O=C(CN(CCc1ccccc1)S(=O)(=O)c1cccs1)N1CCOCC1	none (no result: Cardio protect, FAS TE block)
Cc1c(C(=O)OCC(=O)Nc2ccccc2OC(F)F)cccc1[N+](=O)[O-]	none
COc1cc(-c2cc(NC=O)c3ncc(-c4ccc(F)cc4)n3c2)cc(OC)c1OC	none
CCC(=O)NC(Nc1nc(C)cs1)(C(=O)OC)C(F)(F)F (stereo unspecified)	PLCb3 inh 11 | PLCgamma1 ctr inactive | PLCbeta3 conf inactive
CCn1c(SCC(N)=O)nnc1-c1ccc(OC)c(OC)c1	PLC-gamma1 inh 13 | PLCgamma1 ctr inactive | PLCbeta3 conf inactive
C[C@H]1CN([C@@H](C)CO)C(=O)c2cccc(NC(=O)Nc3ccc(C(F)(F)F)cc3)c2O[C@@H]1CN(C)C(=O)Nc1ccc(F)cc1	none
Clc1ccc(CN2CCN(N=Cc3c4ccccc4cc4ccccc34)CC2)cc1	none (no result: Cardio protect, FAS TE block)
Oc1ccc(/C=N/NC(=S)Nc2cccnc2)c(O)c1O	PLC-gamma1 inh 12 | PLCgamma1 ctr inactive | PLCbeta3 conf inactive
O=C(Cc1ccc(NC(=O)C2CCCN(C(=O)C3CCCCC3)C2)cc1)Nc1ccc(C(=O)N2CCOCC2)cc1 (stereo unspecified)	PLC-gamma1 inh 10.3 | PLCgamma1 ctr inactive | PLCbeta3 conf inactive
C[C@H]1CNC(=O)c2c(C(=O)N3CCN(c4ccccc4)CC3)ncn21	none (no result: Cardio protect, FAS TE block)
CCc1c(-c2ccc(OC)cc2)ncn1CCc1ccccc1OC	none (no result: Cardio protect, FAS TE block)
COc1ccc(CC(N)c2csc(Nc3ccccn3)n2)cc1 (stereo unspecified)	PLC-gamma1 inh 15 | PLCgamma1 ctr inactive | PLCbeta3 conf inactive
C[C@@H]1CN([C@H](C)CO)C(=O)CCCn2nncc2CO[C@@H]1CN(C)S(=O)(=O)c1ccc(Cl)cc1	none
O=C1NC(=S)SC1=Cc1ccccc1Cl	none
COCc1cc(N2CCNC[C@H]2C)ccc1N1CCN(Cc2ccccc2)[C@H](C)C1	none (no result: Cardio protect, FAS TE block)
Cc1ccc(CNC(=O)C2COc3ccccc3O2)cc1 (stereo unspecified)	none
O=C(N[C@H](C(=O)N1CCC[C@H]1C(=O)NCCc1ccccc1Cl)C1CCCCC1)c1cccs1	PLC-gamma1 inh 9.9 (no result: Cardio protect, FAS TE block) | PLCgamma1 ctr inactive | PLCbeta3 conf inactive
COC(=O)[C@]12C[C@H](CC(=O)NCc3ccccc3)C(=O)N(Cc3cccc4ccccc34)C1=C[C@H](C(C)C)O[C@@H]2C1CC1	none (no result: Cardio protect, FAS TE block)
COc1ccccc1CC(NC(C)=O)C(=O)NC1CCN(C(=O)Nc2ccc(F)cc2)CC1 (stereo unspecified)	PLC-gamma1 inh 11 | PLCgamma1 ctr inactive | PLCbeta3 conf inactive
Cc1ccc(CNC(=O)CO/N=C/c2ccc(C(C)(C)C)cc2)cc1	none
COC(=O)c1cn(-c2ccccc2)c(C)c1C(=O)OC	PLCb3 inh 12 | PLCgamma1 ctr inactive | PLCbeta3 conf inactive
CNC(=O)NC(=O)CSc1cccc(C(F)(F)F)c1	none
O=C(Cc1ccc(F)cc1)Nc1cc(S(=O)(=O)N2CCOCC2)ccc1N1CCCCC1	none
O=c1c2ccccc2[nH]c(=S)n1CCN1CCN(Cc2ccccc2)CC1	PLC-gamma1 inh 11 | PLCgamma1 ctr inactive | PLCbeta3 conf inactive
CC12CCC(C(=NO)C1=O)C2(C)C (stereo unspecified)	none
CCOC(=O)c1ccc(N/C(=N\S(=O)(=O)c2ccccc2C)c2ccccc2)cc1	PLC-gamma1 inh 10 | PLCgamma1 ctr inactive | PLCbeta3 conf inactive
Cc1onc(-c2ccccc2)c1CNS(=O)(=O)c1cccc(Cl)c1	PLC-gamma1 inh 11 | PLCgamma1 ctr inactive | PLCbeta3 conf inactive
COc1cccc(-c2noc(C(C)n3nc(C)c([N+](=O)[O-])c3C)n2)c1 (stereo unspecified)	PLC-gamma1 inh 10.8 | PLCgamma1 ctr inactive | PLCbeta3 conf inactive
CCOC(=O)N1CCC(NS(=O)(=O)c2ccc3c(c2)CCN3C(C)=O)CC1	PLC-gamma1 inh 12 | PLCgamma1 ctr inactive | PLCbeta3 conf inactive
CC1(C(=O)Nc2cccc(C(F)(F)F)c2)Cc2c(-c3ccccc3)ccnc2O1 (stereo unspecified)	none
CC(C)(C)c1ccc(C(=O)OCC(=O)NC2CC2)cc1	none
C(=C\c1ccccc1)/CSc1nnc(COc2ccccc2)n1Cc1ccco1	none (no result: Cardio protect, FAS TE block)
O=C(Cc1ccc(Cl)cc1)NN1C(=O)c2ccccc2C1=O	PLC-gamma1 inh 10.6 | PLCgamma1 ctr inactive | PLCbeta3 conf inactive
CCOC(=O)C1CCN(C(=O)CCn2c(=O)oc3ccccc32)CC1	PLC-gamma1 inh 9.6 | PLCgamma1 ctr inactive | PLCbeta3 conf inactive
CC(C)(C)n1ncc2c(=O)n(Cc3ccccc3Br)cnc21	none
COc1ccc(C2c3c(-c4ccccc4)n[nH]c3C(=O)N2c2ccc(C(=O)O)cc2)cc1 (stereo unspecified)	PLC-gamma1 inh 11 | PLCgamma1 ctr inactive | PLCbeta3 conf inactive
COc1ccccc1/C=N/NC(=O)CSc1ccc2ccccc2n1	none
COc1ccc(Cl)cc1N/C(N)=N/c1nc(CSc2ccc(C)cc2)cc(=O)[nH]1	none
CN1CCN(C(c2ccccc2)c2nnnn2C(C)(C)C)CC1 (stereo unspecified)	PLC-gamma1 inh 12 (no result: Cardio protect) | PLCgamma1 ctr inactive | PLCbeta3 conf inactive
Cc1ccc(C(CC(=O)N2CCCC2)c2ccccc2)c(O)c1 (stereo unspecified)	none
CCc1ccc(OCC(=O)Nc2ccc3c(c2)OCCO3)cc1	PLC-gamma1 inh 9.5 | PLCgamma1 ctr inactive | PLCbeta3 conf inactive
CCOC(=O)C1(CC2CC2)CCN(S(=O)(=O)C[C@]23CC[C@H](CC2=O)C3(C)C)CC1	PLC-gamma1 inh 12 | PLCgamma1 ctr inactive | PLCbeta3 conf inactive
CCOc1ccc(/C=C/c2c([N+](=O)[O-])c(=O)n(C)c(=O)n2C)cc1	PLC-gamma1 inh 11 | PLCgamma1 ctr inactive | PLCbeta3 conf inactive
Cc1ccc2c(=O)[nH]c(Nc3nc(C)cc(-c4ccccc4)n3)nc2c1	PLC-gamma1 inh 11 | PLCgamma1 ctr inactive | PLCbeta3 conf inactive
O=C(CCSCc1ccccc1F)N1CCN(c2ccccn2)CC1	PLC-gamma1 inh 10.0 | PLCgamma1 ctr inactive | PLCbeta3 conf inactive
